Activity calls are given as the source filed them. Calls follow the shape of the full dose curve.
assay: qHTS assay to identify small molecule agonists of the estrogen related receptor (ERR) signaling pathway from Tox21 library (AID 1224849); settings: ERR reporter cell line, ONE-Glo luciferase, 18 h; at 92.4 µM (top of the series) unless noted; also: nearly all actives have a fitted effect of over 15% in size
Summary of the method: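 Luminescent agonist read-out (One-Glo, 30-minute room-temperature incubation) following 18-hour compound treatment at 37 C of the ERR cell line, which had been plated 6 hours before dosing.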
% is scaled to controls: 0 for no effect and ±100 for the full control effect.

SMILES | activity change, positive = activation
CCOc1ccc(N)c([N+](=O)[O-])c1 | -0.453% (inactive)
CN1CCC(=C2c3ccccc3Sc3ccccc32)CC1 | 1.79% [at 42.5 µM] (inactive)
CCc1c(C(=O)NN2CCCCC2)nn(-c2ccc(Cl)cc2Cl)c1-c1ccc(Br)cc1 | -62% (inactive)
COc1ccc(C(=O)Nc2nc3ccccc3c(NCc3ccccc3)c2C#N)cc1 | -5.4% (inactive)
CCCCC/C=C\C/C=C\CCCCCCCC(=O)NC(C)c1ccccc1 (stereo unspecified) | -35.5% [at 42.5 µM] (inactive)
Cc1c(N)cccc1[N+](=O)[O-] | -14.7% (inactive)
CCCCCCCCCCCCCCOS(=O)(=O)O | -17.5% (inactive)
CCCCCCCCCCCCCCCCOS(=O)(=O)O | -16% [at 42.5 µM] (inactive)
CC(C)OC(=O)C(C)N(C(=O)c1ccccc1)c1ccc(F)c(Cl)c1 (stereo unspecified) | -51.7% (inactive)
CCCCCCCCCCCCCCCCCCOS(=O)(=O)O | -38.9% (inactive)
CCCCC(CC)CN1C(=O)C2C3C=CC(C3)C2C1=O (stereo unspecified) | -33.1% (inactive)
COC(=O)C1=C(C)NC(COC(N)=O)=C(C(=O)OC(C)C)C1c1cccc(Cl)c1Cl (stereo unspecified) | -36.5% [at 42.5 µM] (inactive)
C=CC(=O)OCCOc1ccccc1 | 46.4% (active)
CCCOC(C(=O)OC1CCN(C)CC1)(c1ccccc1)c1ccccc1 | -25.8% [at 42.5 µM] (inactive)
COc1cc2nc(N(C)CCCNC(=O)C3CCCO3)nc(N)c2cc1OC (stereo unspecified) | -34.3% [at 42.5 µM] (inactive)
Cn1c(=O)cc(Oc2ccc(F)cc2F)c2cnc(NCC(C)(C)O)nc21 | -55.2% (inactive)

From PubChem BioAssay (Tox21)
